Assay results taken from the supplement of paper PMC12645437, “Orthogonal IMiD-Degron Pairs Induce Selective Protein Degradation in Cells” (ACS Chemical Biology, 2025).
The full ranking holds about 8,300 sequences; the median of “log2 fold change of degron read counts, EGFP-low vs EGFP+ sorted cells (limma voom), compound-induced degradation” is about -1.1, and the highest 2% start at about 3.2. For the sample, the highest values were picked, then their nearest neighbours and some sequences at random.

T1: CRBN, Q96SW2
T1 chain: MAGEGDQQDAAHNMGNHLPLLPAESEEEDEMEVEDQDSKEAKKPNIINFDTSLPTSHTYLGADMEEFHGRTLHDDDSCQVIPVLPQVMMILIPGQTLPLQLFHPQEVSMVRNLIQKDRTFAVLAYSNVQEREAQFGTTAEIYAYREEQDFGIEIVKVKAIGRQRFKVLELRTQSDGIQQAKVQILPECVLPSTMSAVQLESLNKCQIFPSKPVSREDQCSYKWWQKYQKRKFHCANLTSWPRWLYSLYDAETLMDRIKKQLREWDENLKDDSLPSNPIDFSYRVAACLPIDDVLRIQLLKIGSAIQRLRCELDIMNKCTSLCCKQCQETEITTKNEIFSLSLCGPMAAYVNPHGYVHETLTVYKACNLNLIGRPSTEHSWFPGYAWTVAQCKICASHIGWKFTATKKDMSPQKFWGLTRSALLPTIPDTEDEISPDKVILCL

B1: 46F_47H_49N_50I_52G_53A_54H_55F_67L_, Q9UKT9 (peptide)
chain: FHCNICGAHFTQKGNLLRHIKL
B2: 46F_47G_49P_50I_52G_53H_54Q_55F_67L_, Q9UKT9 (peptide)
chain: FGCPICGHQFTQKGNLLRHIKL
B3: 46F_47V_49E_50V_52G_53A_54W_55F_67L_, Q9UKT9 (peptide)
chain: FVCEVCGAWFTQKGNLLRHIKL
B4: 46F_47L_49D_50Q_52G_53A_54M_55F_67L_, Q9UKT9 (peptide)
chain: FLCDQCGAMFTQKGNLLRHIKL
B5: 46F_47I_49N_50Q_52G_53R_54A_55F_67L_, Q9UKT9 (peptide)
chain: FICNQCGRAFTQKGNLLRHIKL
B6: 46F_47G_49N_50Q_52G_53A_54H_55F_67L_, Q9UKT9 (peptide)
chain: FGCNQCGAHFTQKGNLLRHIKL
B7: 46F_47R_49E_50I_52G_53H_54Q_55F_67L_, Q9UKT9 (peptide)
chain: FRCEICGHQFTQKGNLLRHIKL
B8: 46F_47Q_49D_50V_52G_53A_54C_55F_67L_, Q9UKT9 (peptide)
chain: FQCDVCGACFTQKGNLLRHIKL
B9: 46F_47L_49S_50V_52G_53H_54L_55F_67L_, Q9UKT9 (peptide)
chain: FLCSVCGHLFTQKGNLLRHIKL
B10: 46L_47N_49P_50I_52G_53F_54Q_55C_67L_, Q9UKT9 (peptide)
chain: LNCPICGFQCTQKGNLLRHIKL
B11: 46L_47R_49P_50I_52G_53F_54Q_55C_67L_, Q9UKT9 (peptide)
chain: LRCPICGFQCTQKGNLLRHIKL
B12: 46L_47I_49P_50I_52G_53F_54Q_55C_67L_, Q9UKT9 (peptide)
chain: LICPICGFQCTQKGNLLRHIKL
B13: 46L_47C_49P_50I_52G_53F_54Q_55C_67L_, Q9UKT9 (peptide)
chain: LCCPICGFQCTQKGNLLRHIKL
B14: 46L_47W_49P_50I_52G_53F_54Q_55C_67L_, Q9UKT9 (peptide)
chain: LWCPICGFQCTQKGNLLRHIKL
B15: 46L_47T_49P_50I_52G_53F_54Q_55C_67L_, Q9UKT9 (peptide)
chain: LTCPICGFQCTQKGNLLRHIKL
B16: 46L_47F_49P_50I_52G_53F_54Q_55C_67L_, Q9UKT9 (peptide)
chain: LFCPICGFQCTQKGNLLRHIKL
B17: 46L_47D_49P_50I_52G_53F_54Q_55C_67L_, Q9UKT9 (peptide)
chain: LDCPICGFQCTQKGNLLRHIKL
B18: 46L_47Y_49P_50I_52G_53F_54Q_55C_67L_, Q9UKT9 (peptide)
chain: LYCPICGFQCTQKGNLLRHIKL
B19: 46L_47K_49P_50I_52G_53F_54Q_55C_67L_, Q9UKT9 (peptide)
chain: LKCPICGFQCTQKGNLLRHIKL
B20: 46L_47Q_49P_50I_52G_53F_54Q_55C_67L_, Q9UKT9 (peptide)
chain: LQCPICGFQCTQKGNLLRHIKL
B21: 46L_47M_49P_50I_52G_53F_54Q_55C_67L_, Q9UKT9 (peptide)
chain: LMCPICGFQCTQKGNLLRHIKL

Target: T1, CRBN, Q96SW2
Experiment: log2 fold change of degron read counts, EGFP-low vs EGFP+ sorted cells (limma voom), compound-induced degradation; higher = more compound-induced degradation of the degron-EGFP fusion; degrons are variants of IKZF1/3 zinc finger 2; compound dose not given here
Conditions: Jurkat, 18 h
[1] = compound: compound 19 (5-tert-butyl-thalidomide)
[2] = compound: compound 22 (5-morpholino-thalidomide)
[3] = compound: compound 33 (diphenyl IMiD analogue)
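Also: pooled lentiviral library of zinc finger degron-EGFP fusions in mCherry-positive Jurkat cells, FACS-sorted after compound exposure, with degron abundance counted by next-generation sequencing.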

Sequence | log2 fold change of degron read counts [1] | log2 fold change of degron read counts [2] | log2 fold change of degron read counts [3] | log2 fold change of degron read counts (compound: thalidomide)
B1 | 0.23 | -0.286 | -0.308 | -1.49
B2 | -1.23 | -2.85 | -2.17 | -2.38
B3 | -1.7 | -0.89 | 0.622 | 0.0931
B4 | -3.11 | -2.68 | -1.79 | -2.7
B5 | -2.99 | -3.18 | -3.02 | -2.57
B6 | -2.35 | -2.82 | -1.79 | -2.17
B7 | -3.28 | -3.74 | -2.48 | -2.14
B8 | -1.14 | 1.47 | 0.493 | 3.01
B9 | -2.16 | -2.42 | -2.1 | -2
B10 | 1.88 | 1.12 | 0.537 | 1.19
B11 | 0.722 | 0.186 | 1.12 | 1.62
B12 | 0.317 | 2.57 | 2.11 | 2.94
B13 | 2.04 | 2.42 | 2.76 | 2.48
B14 | 3.21 | 3.52 | 2.81 | 1.97
B15 | 0.773 | 2.5 | 2.25 | 2.88
B16 | 3.36 | 3.29 | 2.33 | 2.04
B17 | 0.742 | 0.239 | 0.58 | 1.8
B18 | 3.45 | 3.56 | 2.59 | 1.87
B19 | -0.0362 | -1.47 | -1.46 | 0.648
B20 | 1.01 | 1.71 | 1.77 | 3.45
B21 | 0.282 | 1.65 | 2.68 | 2.37
